The campaign covered roughly 50,000 compounds. About 800 (1.6%) showed an effect of 50% or more. The full list was thinned out, with strong results kept by preference.
The compounds below were run against Bcl-2-like protein 10 (Homo sapiens) (UniProt Q9HD36) (assay: TR3 peptide-Bcl-B binding displacers, biochemical primary FP assay, phenotype converters (AID 1240;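 further: 0% = Bcl-B with tracer peptide and DMSO and 100% = tracer peptide lacking Bcl-B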)). Details: GST-Bcl-B / FITC-TR3 peptide fluorescence polarization; stronger effect = higher value; compound at 3.75 mg/L.
Bcl-2-like protein 10 (Homo sapiens), sequence (Q9HD36 whole entry, looked up): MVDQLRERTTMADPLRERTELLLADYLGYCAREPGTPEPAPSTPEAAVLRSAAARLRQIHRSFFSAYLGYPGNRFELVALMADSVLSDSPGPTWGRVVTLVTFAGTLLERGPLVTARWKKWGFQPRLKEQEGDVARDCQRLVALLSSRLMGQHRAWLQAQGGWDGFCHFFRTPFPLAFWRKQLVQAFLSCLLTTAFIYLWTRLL

Row | SMILES | displacement [%]
1 | CCOC(=O)c1ccc(NC(=O)CN(c2ccc(Oc3ccccc3)cc2)S(C)(=O)=O)cc1 | -2.7
2 | Cc1ccc(/C(O)=C/c2nc3ccccc3[nH]c2=O)o1 | 130
3 | COCCCNc1ccc2c3c(nc(=O)n2C)-c2ccccc2C(=O)c13 | 139
4 | CCC(C(=O)Nc1cc(C(=O)OC)ccc1C(=O)OC)c1ccccc1 (stereo unspecified) | 5
5 | O=C1/C(=C/C=C/c2ccccc2)SC(=S)N1Cc1ccco1 | 99.7
6 | CCC1=NN(C(=O)c2ccncc2)C(O)(c2ccc(Br)cc2)C1 (stereo unspecified) | 10.2
7 | COc1cccc(OCCn2cc(/C=C3/SC(=S)NC3=O)c3ccccc32)c1 | -15.1
8 | CN(C)c1ccc(/C=C/C=C2/SC(N)=NC2=O)cc1 | -17.2
9 | O=C(Nc1ccccc1Br)C1CC(=O)N(c2ccccc2)C1 (stereo unspecified) | 77.5
10 | Cc1ccc(/C=C2\SC(=S)N(CCc3ccccc3)C2=O)cc1 | 17
11 | COc1ccc(CN(C)C(=O)c2cccc(C(=O)N(C)Cc3ccc(OC)cc3)c2)cc1 | 10.7
12 | CN(C)/C=C1\C(=O)N/C(=C/c2ccc(Br)cc2)C1=O | 7.9
13 | N#C/C(=C/c1cc([N+](=O)[O-])ccc1Cl)C(=O)Nc1cccc(Br)c1 | -3.3
14 | CCOc1ccc(C2=C/C(=C/c3ccc(OC)c(OC)c3)C(=O)O2)cc1 | 34.8
15 | CCc1ccc(NC(=O)C(=O)NCCCO)cc1 | 5
16 | Cc1cc(C)nc(SCC(=O)Nc2ccc(C)c(NC(=O)CSc3nc(C)cc(C)n3)c2)n1 | 23.5
17 | COC(=O)C1=C(C)N=c2s/c(=C\c3ccccc3Cl)c(=O)n2C1c1cccs1 (stereo unspecified) | 84.9
18 | COc1cc(C(=O)c2cc(Br)ccc2NC(=O)COc2ccccc2)cc(OC)c1OC | 57.3
19 | COc1ccc(N(CC(=O)NC(C)c2ccccc2)S(=O)(=O)c2ccccc2)cc1 (stereo unspecified) | 5.7
20 | O=C(O)c1ccc(-c2ccc(OC(F)(F)F)cc2)o1 | -7.6
21 | CCOc1ccc(/C=C(/C#N)c2nc(-c3ccc(Br)cc3)cs2)c(OCC)c1 | 38.9
22 | COc1cc2c(cc1NCc1cccc([N+](=O)[O-])c1)oc1ccccc12 | -6.6
23 | COc1ccc(NC(=O)/C(C#N)=C/c2cn(CC(=O)Nc3ccccc3)c3ccccc23)cc1 | -21.4
24 | COc1ccc(N2C(=O)NC(=O)/C(=C/c3cccc(O)c3)C2=O)cc1 | -6.3
25 | Cc1ccc(/C=C2\SC(=S)N(c3ccc(C)c(C)c3)C2=O)o1 | 14.9
26 | O=c1[nH]c(=O)n(-c2ccccc2F)c(O)c1C=Nc1ccc(Cl)cc1 | -1.4

Row | SMILES | displacement [%]
27 | Cc1ccccc1OCC(=O)Nc1ccc(I)cc1Cl | 9.5
28 | Nc1nc2nc(C(F)(F)C(F)(F)C(F)(F)C(F)(F)F)cc(=O)n2[nH]1 | -1.7
29 | CC(C)(C)c1cc(C(=O)N/N=C\c2ccc(Cl)cc2)n[nH]1 | -5.3
30 | CC(=O)NC1=NC(=O)/C(=C\c2cccc([N+](=O)[O-])c2)S1 | -42.2
31 | CCCCOc1ccc(NC(=O)CSc2nnc(N)s2)cc1 | -16.9
32 | N#Cc1c(NC(=O)c2ccc(S(=O)(=O)c3ccccc3)cc2)sc2c1CCCC2 | 83.9
33 | COc1cc2c(NCc3ccco3)cc(O)c(CC(=O)Nc3ccc(Cl)cc3)c2cc1OC | 13
34 | O=C(c1cccc(F)c1)N1CCN(c2ccc(F)cc2)CC1 | -11.6
35 | Cc1cccc(NC(=O)COc2ccccc2)n1 | 13.2
36 | C=CCN1C(=O)/C(=C/c2ccccc2OCc2ccccc2Cl)SC1=S | 11.6
37 | O=C1C(=C/C=C/c2ccccc2)C(=O)c2ccccc21 | 75
38 | CCCCOc1ccc(C=O)cc1OCC | -7.3
39 | CCOC(=O)C1=C(C)N=c2s/c(=C\c3ccc(C)o3)c(=O)n2C1c1cccc(OC)c1 (stereo unspecified) | 73.3
40 | O=C(Cc1ccccc1)Nc1ccc(Cl)c(-c2nc3ncccc3o2)c1 | 7.3
41 | COC(=O)c1c(-c2cc(C)ccc2C)csc1N | -6.2
42 | CC(=O)Oc1ccc(C(=O)N2c3ccccc3Sc3ccccc32)cc1 | -7.2
43 | CN1CCN(C(=O)C(=O)Nc2cccc3ccccc23)CC1 | -2.6
44 | COc1ccc(C2=C/C(=C\c3ccc4c(c3)OCO4)C(=O)O2)cc1 | 117
45 | COc1ccccc1-c1coc2cc(OC(=O)c3cccc(Cl)c3)ccc2c1=O | 6.5
46 | O=C1NC(=O)C(=Cc2ccc(-c3cccc(Br)c3)o2)C(=O)N1 | 81.1
47 | COc1cc(/C=C/c2[nH]c(=O)[nH]c(=O)c2[N+](=O)[O-])cc(Br)c1OCc1ccccc1 | 15.6
48 | CC(=O)Nc1ccc(S(=O)(=O)NC(=O)C23CC4CC(CC(C4)C2)C3)cc1 | 0.8
49 | O=C(Nc1nccs1)c1ccc2c(c1)OCO2 | 32.1
50 | CCOc1cccc(C(=O)Nc2ccc(-c3nc4cc(Cl)ccc4o3)cc2)c1 | 81.3
51 | Cc1ccc(S(=O)(=O)Nc2cc(C(C(=O)OC(C)C)C(=O)C(F)(F)F)c(O)c3ccccc23)cc1 (stereo unspecified) | -5.6
52 | O=C(Nc1ccc2c(c1)OCO2)C(=O)Nc1ccc2c(c1)OCO2 | 21.3

Row | SMILES | displacement [%]
53 | Cc1occc1C(=O)NC1CCCCCC1 | -13.4
54 | COc1cccc(-c2csc(/C(C#N)=C/c3sccc3C)n2)c1 | -8.9
55 | C=CCOc1ccc(/C=C2\C(=O)C(C(=O)OC)=C(C)N2c2ccc(F)cc2)cc1 | 127
56 | O=[N+]([O-])c1ccc(N/N=C/c2ccc(-c3ccc(Cl)cc3)o2)cc1 | -4
57 | Cc1ccc(N2CC(C(=O)Nc3ccccc3Br)CC2=O)cc1 (stereo unspecified) | 11.9
58 | O=C(O)CCCN1C(=O)/C(=C/c2cccc(Br)c2)SC1=S | 91.2
59 | CCc1nnc(NC(=O)C2CCCC2)s1 | -7.8
60 | O=C(N/N=C/c1cccs1)C1CC(=O)N(c2ccccc2)C1 (stereo unspecified) | 25
61 | Cc1ccc(C2C(C(=O)c3cccs3)=C(O)C(=O)N2c2nncs2)cc1 (stereo unspecified) | 121
62 | CC(=O)Nc1nonc1-c1nc2ccccc2n1Cc1ccccc1 | 49.8
63 | Cc1ccc(NC(=O)c2cccc(C(=O)Nc3ccc(C)c(C)c3)c2)cc1C | -0.1
64 | COc1ccc(N2C(=O)NC(=O)/C(=C/c3ccc(-c4ccc(F)cc4)o3)C2=O)cc1 | 100
65 | Cc1nn(-c2ccccc2)c(C)c1/C=N/O | 3.2
66 | COc1ccc(-c2nnc(-c3cccc([N+](=O)[O-])c3)o2)cc1 | 5.8
67 | O=C(N/N=C\c1ccc(Cl)c(Cl)c1)c1cnccn1 | -7.3
68 | O=C1NC(=S)NC(=O)C1=Cc1cn(CCOc2ccc(Br)cc2)c2ccccc12 | 9.1
69 | CC1CN(C(=O)c2ccccc2C(=O)c2ncc[nH]2)CC(C)O1 (stereo unspecified) | -0.9
70 | O=C1c2c(Cl)ccc(Cl)c2C(=O)N1c1ccccc1O | 9.8
71 | Cc1ccc(N2C(=O)C(=O)/C(=C(/O)c3ccccc3)C2c2ccc(O)cc2)cc1Cl (stereo unspecified) | -3.5
72 | CCCC1=NN2C(=N)/C(=C/c3ccc(-c4ccc([N+](=O)[O-])cc4Br)o3)C(=O)N=C2S1 | 129
73 | CN1CCC(O)N1C(=O)c1ccccc1O (stereo unspecified) | 12.7
74 | COc1cccc(C2C(C(=O)Nc3ccccc3)=C(C)N=c3s/c(=C\c4c[nH]c5ccccc45)c(=O)n32)c1 (stereo unspecified) | 113
75 | O=C(COc1ccccc1F)Nc1nc(-c2cccs2)c(NC(=O)c2ccccc2)s1 | 14.6
76 | Cc1cccc(N2C(=O)/C(=C/c3ccc(N(C)C)cc3)SC2=S)c1 | -5.4
